± gives the standard deviation of the averaged measurements. The full data set covers some 6,500 targets. This sample favours those with the largest changes.
Compound: Nc1ncnc2c1ncn2[C@@H]1O[C@H](COP(=O)(O)OP(=O)(O)OP(=O)(O)O)[C@@H](O)[C@H]1O [adenosine triphosphate]
Assay: NP40-soluble protein abundance relative to vehicle (solubility fold change) (ratio); higher = more soluble protein in presence of ATP
Outline: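 Jurkat crude lysate prepared with a Dounce homogeniser was treated at eight concentrations spanning 0.1 to 10 mM, 10 min at room temperature then 3 min at 37 °C. Solubilisation with 0.8% NP40 and benzonase and ultracentrifugation preceded TMT labelling of the supernatant for LC-MS/MS. Fold change against the detergent-processed vehicle was determined per replicate from vsn-normalised intensities, across three independent experiments.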

Chain of UniProt Q9BVC6 (Q9BVC6 whole entry): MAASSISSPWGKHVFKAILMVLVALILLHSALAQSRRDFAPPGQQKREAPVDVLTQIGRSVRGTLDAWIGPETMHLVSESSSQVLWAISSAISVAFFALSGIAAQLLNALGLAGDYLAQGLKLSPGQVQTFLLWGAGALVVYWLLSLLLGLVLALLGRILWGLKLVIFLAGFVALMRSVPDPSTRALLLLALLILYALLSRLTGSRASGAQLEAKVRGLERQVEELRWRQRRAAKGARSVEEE
Chain of UniProt Q9HC36 (Q9HC36 whole entry): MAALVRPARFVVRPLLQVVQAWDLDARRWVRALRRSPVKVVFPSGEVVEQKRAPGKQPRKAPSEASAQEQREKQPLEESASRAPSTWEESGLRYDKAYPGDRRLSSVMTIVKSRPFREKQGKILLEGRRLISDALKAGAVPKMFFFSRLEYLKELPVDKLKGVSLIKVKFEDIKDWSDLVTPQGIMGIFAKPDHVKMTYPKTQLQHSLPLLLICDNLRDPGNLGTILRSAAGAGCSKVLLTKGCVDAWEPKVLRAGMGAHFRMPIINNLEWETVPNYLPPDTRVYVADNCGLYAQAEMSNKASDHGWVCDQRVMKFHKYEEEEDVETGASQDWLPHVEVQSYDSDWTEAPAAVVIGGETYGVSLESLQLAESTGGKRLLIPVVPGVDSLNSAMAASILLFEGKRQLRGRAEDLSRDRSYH
Chain of UniProt Q9HCD5 (Q9HCD5 whole entry): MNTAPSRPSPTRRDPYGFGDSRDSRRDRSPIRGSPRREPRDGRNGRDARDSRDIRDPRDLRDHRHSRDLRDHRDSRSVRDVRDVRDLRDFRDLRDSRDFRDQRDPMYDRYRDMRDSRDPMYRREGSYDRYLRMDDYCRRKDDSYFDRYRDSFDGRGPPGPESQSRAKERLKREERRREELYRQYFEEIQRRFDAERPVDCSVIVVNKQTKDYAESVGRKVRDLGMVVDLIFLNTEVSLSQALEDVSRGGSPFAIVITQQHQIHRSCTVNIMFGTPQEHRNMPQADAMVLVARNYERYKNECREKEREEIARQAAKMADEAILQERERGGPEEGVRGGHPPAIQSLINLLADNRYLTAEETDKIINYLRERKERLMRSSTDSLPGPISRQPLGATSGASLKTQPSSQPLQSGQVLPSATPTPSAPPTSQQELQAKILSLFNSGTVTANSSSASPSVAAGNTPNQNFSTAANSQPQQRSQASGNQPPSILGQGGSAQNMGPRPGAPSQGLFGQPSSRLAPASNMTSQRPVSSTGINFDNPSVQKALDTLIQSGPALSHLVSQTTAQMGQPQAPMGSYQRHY
Chain of UniProt Q9BUQ8 (Q9BUQ8 whole entry): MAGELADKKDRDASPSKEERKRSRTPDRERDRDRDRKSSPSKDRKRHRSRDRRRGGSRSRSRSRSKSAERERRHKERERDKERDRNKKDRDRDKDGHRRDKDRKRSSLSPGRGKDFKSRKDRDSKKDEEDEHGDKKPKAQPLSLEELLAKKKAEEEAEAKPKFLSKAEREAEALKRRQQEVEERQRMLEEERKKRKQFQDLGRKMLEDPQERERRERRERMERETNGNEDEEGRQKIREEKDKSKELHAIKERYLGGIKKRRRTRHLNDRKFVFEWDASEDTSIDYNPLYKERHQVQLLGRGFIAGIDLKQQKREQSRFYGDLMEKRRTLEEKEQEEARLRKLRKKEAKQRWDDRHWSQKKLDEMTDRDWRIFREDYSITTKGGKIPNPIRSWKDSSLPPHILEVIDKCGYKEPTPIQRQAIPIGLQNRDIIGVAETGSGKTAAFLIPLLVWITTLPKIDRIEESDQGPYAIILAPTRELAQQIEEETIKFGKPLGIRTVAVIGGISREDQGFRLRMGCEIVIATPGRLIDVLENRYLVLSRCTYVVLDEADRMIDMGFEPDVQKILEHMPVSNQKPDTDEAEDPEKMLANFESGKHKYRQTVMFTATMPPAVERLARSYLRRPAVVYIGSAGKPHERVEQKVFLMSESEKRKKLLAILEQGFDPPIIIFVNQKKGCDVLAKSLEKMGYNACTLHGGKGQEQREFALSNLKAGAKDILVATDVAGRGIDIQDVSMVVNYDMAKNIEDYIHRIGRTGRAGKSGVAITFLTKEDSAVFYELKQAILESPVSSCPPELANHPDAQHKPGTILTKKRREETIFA
Chain of UniProt Q9C073 (Q9C073 whole entry): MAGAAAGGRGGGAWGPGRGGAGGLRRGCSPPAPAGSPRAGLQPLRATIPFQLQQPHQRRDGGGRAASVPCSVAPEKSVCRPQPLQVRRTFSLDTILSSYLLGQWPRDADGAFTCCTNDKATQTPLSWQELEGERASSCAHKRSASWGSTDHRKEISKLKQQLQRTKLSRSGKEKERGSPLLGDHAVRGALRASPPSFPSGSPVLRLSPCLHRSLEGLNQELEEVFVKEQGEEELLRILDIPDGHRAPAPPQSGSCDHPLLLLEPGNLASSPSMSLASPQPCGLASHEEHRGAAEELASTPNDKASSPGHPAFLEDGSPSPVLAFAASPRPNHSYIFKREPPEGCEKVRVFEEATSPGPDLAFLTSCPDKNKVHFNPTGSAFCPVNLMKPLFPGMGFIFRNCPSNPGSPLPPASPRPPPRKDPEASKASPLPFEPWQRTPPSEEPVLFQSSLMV
Chain of UniProt Q969Z0 (Q969Z0 whole entry): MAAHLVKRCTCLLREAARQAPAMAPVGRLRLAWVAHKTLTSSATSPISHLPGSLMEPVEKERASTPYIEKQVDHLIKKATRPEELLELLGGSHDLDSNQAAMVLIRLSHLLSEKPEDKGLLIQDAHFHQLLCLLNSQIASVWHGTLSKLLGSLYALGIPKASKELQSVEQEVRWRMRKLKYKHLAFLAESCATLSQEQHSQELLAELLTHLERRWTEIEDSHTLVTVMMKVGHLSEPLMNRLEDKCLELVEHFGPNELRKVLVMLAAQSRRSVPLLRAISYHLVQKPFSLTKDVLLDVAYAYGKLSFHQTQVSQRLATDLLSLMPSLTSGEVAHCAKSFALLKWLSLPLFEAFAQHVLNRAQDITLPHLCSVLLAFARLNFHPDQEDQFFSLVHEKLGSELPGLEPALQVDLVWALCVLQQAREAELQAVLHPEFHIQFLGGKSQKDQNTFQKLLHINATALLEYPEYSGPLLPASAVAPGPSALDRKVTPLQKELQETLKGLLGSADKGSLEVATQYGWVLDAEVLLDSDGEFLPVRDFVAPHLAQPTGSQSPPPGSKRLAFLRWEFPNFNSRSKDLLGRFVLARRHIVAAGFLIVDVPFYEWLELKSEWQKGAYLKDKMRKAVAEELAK
Chain of UniProt Q9BYC5 (Q9BYC5 whole entry): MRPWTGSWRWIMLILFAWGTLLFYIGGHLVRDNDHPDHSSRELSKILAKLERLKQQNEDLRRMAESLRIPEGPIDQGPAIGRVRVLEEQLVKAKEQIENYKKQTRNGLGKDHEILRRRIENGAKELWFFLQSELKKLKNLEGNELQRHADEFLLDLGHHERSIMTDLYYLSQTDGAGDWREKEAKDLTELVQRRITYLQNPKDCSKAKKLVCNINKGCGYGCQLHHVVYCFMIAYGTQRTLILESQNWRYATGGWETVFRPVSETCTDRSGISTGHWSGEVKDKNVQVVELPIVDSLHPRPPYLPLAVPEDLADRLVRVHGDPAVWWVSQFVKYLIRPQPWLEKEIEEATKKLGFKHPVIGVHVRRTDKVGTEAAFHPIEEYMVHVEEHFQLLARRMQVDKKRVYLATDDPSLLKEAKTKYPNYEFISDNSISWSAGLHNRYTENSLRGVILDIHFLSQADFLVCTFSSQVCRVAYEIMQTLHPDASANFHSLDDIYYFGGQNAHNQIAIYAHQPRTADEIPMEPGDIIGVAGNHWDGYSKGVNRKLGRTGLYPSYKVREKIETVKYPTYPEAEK
Chain of UniProt Q9HDC9 (Q9HDC9 whole entry): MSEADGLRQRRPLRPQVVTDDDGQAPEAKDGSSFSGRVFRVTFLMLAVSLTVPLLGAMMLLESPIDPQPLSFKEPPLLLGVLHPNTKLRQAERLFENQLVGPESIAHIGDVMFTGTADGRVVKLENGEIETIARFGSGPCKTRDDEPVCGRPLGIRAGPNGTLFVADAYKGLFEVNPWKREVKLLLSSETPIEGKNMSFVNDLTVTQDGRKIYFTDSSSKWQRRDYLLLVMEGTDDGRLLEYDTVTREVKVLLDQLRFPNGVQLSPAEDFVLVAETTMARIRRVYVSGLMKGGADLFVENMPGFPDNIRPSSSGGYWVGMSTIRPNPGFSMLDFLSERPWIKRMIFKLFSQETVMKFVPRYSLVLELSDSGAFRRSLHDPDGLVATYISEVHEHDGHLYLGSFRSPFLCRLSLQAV
Chain of UniProt Q96DT6 (Q96DT6 whole entry): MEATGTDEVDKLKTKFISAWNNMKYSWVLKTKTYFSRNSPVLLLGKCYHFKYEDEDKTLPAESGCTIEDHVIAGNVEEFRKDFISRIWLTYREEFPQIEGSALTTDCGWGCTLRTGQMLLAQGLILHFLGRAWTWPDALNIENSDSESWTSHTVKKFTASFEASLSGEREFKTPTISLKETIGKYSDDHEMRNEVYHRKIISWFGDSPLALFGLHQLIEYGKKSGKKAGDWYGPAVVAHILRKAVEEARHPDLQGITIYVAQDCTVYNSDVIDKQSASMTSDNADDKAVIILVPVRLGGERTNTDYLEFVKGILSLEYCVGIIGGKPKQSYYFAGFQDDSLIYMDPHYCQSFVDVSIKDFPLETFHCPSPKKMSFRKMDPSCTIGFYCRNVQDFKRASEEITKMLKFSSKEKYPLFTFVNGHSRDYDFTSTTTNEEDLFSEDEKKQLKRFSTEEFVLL
Chain of UniProt Q8WXX5 (Q8WXX5 whole entry): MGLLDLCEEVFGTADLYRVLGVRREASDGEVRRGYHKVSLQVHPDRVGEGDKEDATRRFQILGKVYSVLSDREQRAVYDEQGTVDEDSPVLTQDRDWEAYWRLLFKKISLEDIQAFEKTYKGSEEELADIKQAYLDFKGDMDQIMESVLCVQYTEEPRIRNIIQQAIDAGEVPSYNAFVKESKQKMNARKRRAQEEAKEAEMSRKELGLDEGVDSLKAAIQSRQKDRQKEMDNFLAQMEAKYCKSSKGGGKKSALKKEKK

Target	NP40-soluble protein abundance (concentration: 1mM)	NP40-soluble protein abundance (concentration: 2mM)	NP40-soluble protein abundance (concentration: 4mM)	NP40-soluble protein abundance (concentration: 6mM)	NP40-soluble protein abundance (concentration: 8mM)	NP40-soluble protein abundance (concentration: 10mM)
SAP30L (UniProt Q9HAJ7)	1.0942 ± 0.00039	1.12 ± 0.069	1.13 ± 0.092	1.185 ± 0.0041	1.11 ± 0.13	1.07 ± 0.082
UniProt Q8WX93|Q8WX93-3|Q8WX93-4|Q8WX93-5|Q8WX93-8	0.978 ± 0.024	0.966 ± 0.046	1.01 ± 0.026	0.97 ± 0.042	0.971 ± 0.044	0.986 ± 0.036
DDX23 (UniProt Q9BUQ8)	1.14 ± 0.052	1.23 ± 0.1	1.38 ± 0.13	1.52 ± 0.21	1.69 ± 0.17	1.81 ± 0.2
VPS37B (UniProt Q9H9H4)	0.992 ± 0.11	0.958 ± 0.12	0.967 ± 0.057	0.983 ± 0.12	0.946 ± 0.073	0.887 ± 0.13
PNKP (UniProt Q96T60)	1.04 ± 0.02	1.0346 ± 0.00031	1.03 ± 0.022	1.05 ± 0.023	1.11 ± 0.036	1.157 ± 0.011
UniProt Q9NW64	1.05 ± 0.068	1.04 ± 0.041	1.07 ± 0.034	1.09 ± 0.05	1.1 ± 0.049	1.11 ± 0.019
UniProt Q96KB5|Q96KB5-2	1 ± 0.038	0.98 ± 0.051	0.964 ± 0.031	0.949 ± 0.083	0.958 ± 0.042	0.965 ± 0.039
DNAJC9 (UniProt Q8WXX5)	1.04 ± 0.024	1.13 ± 0.012	1.34 ± 0.04	1.55 ± 0.057	1.73 ± 0.12	1.76 ± 0.1
MECR (UniProt Q9BV79)	0.969 ± 0.013	0.959 ± 0.056	0.964 ± 0.037	0.957 ± 0.054	0.94 ± 0.013	0.92 ± 0.012
ATG4C (UniProt Q96DT6)	1.036 ± 0.003	1.05 ± 0.081	1.04 ± 0.041	0.992 ± 0.12	1.05 ± 0.087	1 ± 0.092
UniProt Q9NVR5	0.965 ± 0.028	0.98 ± 0.039	1 ± 0.047	1.04 ± 0.065	1.01 ± 0.12	0.967 ± 0.044
UniProt Q9BXK5|Q9BXK5-4	0.958 ± 0.041	0.97 ± 0.011	0.957 ± 0.028	0.988 ± 0.021	0.926 ± 0.031	0.916 ± 0.052
UniProt Q9NZC7|Q9NZC7-2	1.028 ± 0.01	1.04 ± 0.073	1.04 ± 0.1	1.08 ± 0.13	1.06 ± 0.073	1.2 ± 0.29
RDH14 (UniProt Q9HBH5)	0.997 ± 0.049	1.01 ± 0.0098	1.03 ± 0.043	0.998 ± 0.056	1.05 ± 0.037	1.01 ± 0.035
FUT8 (UniProt Q9BYC5)	1 ± 0.035	0.987 ± 0.052	1.02 ± 0.025	0.9889 ± 0.0069	1.04 ± 0.045	1.01 ± 0.039
UniProt Q9BRQ0|Q5T171	0.931 ± 0.11	0.887 ± 0.18	0.898 ± 0.15	0.944 ± 0.19	0.865 ± 0.15	0.909 ± 0.29
UniProt Q96HN2-2|Q96HN2	0.919 ± 0.042	0.934 ± 0.051	0.898 ± 0.025	0.939 ± 0.052	0.911 ± 0.017	0.934 ± 0.01
UniProt Q9NVI7-2	1.54 ± 0.05	1.64 ± 0.086	1.8 ± 0.086	1.89 ± 0.29	2.2 ± 0.2	2.35 ± 0.26
UniProt Q9H6R4|Q9H6R4-4|A0A0A0MRW6|Q9H6R4-2	1.08 ± 0.049	1.03 ± 0.018	1.28 ± 0.027	1.31 ± 0.041	1.39 ± 0.15	1.72 ± 0.15
TMEM109 (UniProt Q9BVC6)	0.943 ± 0.051	0.962 ± 0.066	0.999 ± 0.082	0.915 ± 0.03	0.955 ± 0.046	0.91 ± 0.074

Target	NP40-soluble protein abundance (concentration: 1mM)	NP40-soluble protein abundance (concentration: 2mM)	NP40-soluble protein abundance (concentration: 4mM)	NP40-soluble protein abundance (concentration: 6mM)	NP40-soluble protein abundance (concentration: 8mM)	NP40-soluble protein abundance (concentration: 10mM)
PAAF1 (UniProt Q9BRP4)	1.02 ± 0.037	1.04 ± 0.02	1.01 ± 0.072	0.982 ± 0.02	0.977 ± 0.011	1.01 ± 0.023
DDX21 (UniProt Q9NR30)	1.29 ± 0.046	1.42 ± 0.042	1.65 ± 0.098	2.04 ± 0.17	2.53 ± 0.21	3.17 ± 0.13
UniProt Q9H974|Q9H974-4	1.03 ± 0.044	1 ± 0.035	1 ± 0.029	0.996 ± 0.044	1.02 ± 0.016	0.991 ± 0.025
UniProt Q9P035|H3BS72	1.1 ± 0.16	1.1 ± 0.11	1.1 ± 0.11	1.01 ± 0.091	1.1 ± 0.033	1.15 ± 0.083
ELMO1 (UniProt Q92556)	1.05 ± 0.05	1.04 ± 0.043	1.02 ± 0.036	1 ± 0.067	1.04 ± 0.038	1.05 ± 0.05
UniProt Q9NYP7|Q9NYP7-2	1.07 ± 0.19	1.05 ± 0.12	1.05 ± 0.14	0.94 ± 0.15	1.09 ± 0.17	1.01 ± 0.056
UniProt Q969U7|Q969U7-2	1.02 ± 0.072	1.01 ± 0.012	0.965 ± 0.055	0.983 ± 0.029	0.978 ± 0.072	0.986 ± 0.081
DHX33 (UniProt Q9H6R0)	1.04 ± 0.059	1.1 ± 0.012	1.349 ± 0.0092	1.29 ± 0.089	1.44 ± 0.18	1.51 ± 0.2
EIF2AK4 (UniProt Q9P2K8)	1.04 ± 0.096	1.02 ± 0.078	1.02 ± 0.071	0.967 ± 0.073	1.03 ± 0.056	1.03 ± 0.082
UniProt Q96CN4|Q96CN4-2	0.985 ± 0.035	1.02 ± 0.061	1.13 ± 0.21	1.1 ± 0.084	1 ± 0.034	1.05 ± 0.059
UniProt Q9NQW7-3	1.01 ± 0.044	0.994 ± 0.029	0.968 ± 0.044	0.976 ± 0.052	0.991 ± 0.043	0.966 ± 0.036
FAM117A (UniProt Q9C073)	1.04 ± 0.03	0.992 ± 0.02	0.999 ± 0.039	1.01 ± 0.025	0.972 ± 0.053	0.972 ± 0.024
UniProt Q9NY12|Q9NY12-2	1.11 ± 0.061	1.18 ± 0.084	1.29 ± 0.067	1.41 ± 0.16	1.72 ± 0.15	1.93 ± 0.32
TBRG4 (UniProt Q969Z0)	0.981 ± 0.047	0.957 ± 0.015	0.928 ± 0.026	0.962 ± 0.069	0.955 ± 0.022	0.948 ± 0.015
UniProt Q9HC36	1.11 ± 0.06	1.29 ± 0.068	1.57 ± 0.13	1.8 ± 0.21	2.03 ± 0.2	2.37 ± 0.32
ARMC1 (UniProt Q9NVT9)	0.913 ± 0.046	0.946 ± 0.018	0.876 ± 0.024	0.866 ± 0.063	0.881 ± 0.035	0.908 ± 0.029
NCOA5 (UniProt Q9HCD5)	1.09 ± 0.031	1.22 ± 0.056	1.49 ± 0.062	1.85 ± 0.12	2.23 ± 0.12	2.76 ± 0.14
MRPL17 (UniProt Q9NRX2)	1.08 ± 0.13	0.934 ± 0.14	0.939 ± 0.14	0.916 ± 0.33	0.93 ± 0.21	0.822 ± 0.18
PXDN (UniProt Q92626)	1.06 ± 0.1	1.03 ± 0.067	1.09 ± 0.06	1.05 ± 0.049	1.04 ± 0.074	1.06 ± 0.1
ITPKC (UniProt Q96DU7)	0.986 ± 0.048	0.971 ± 0.041	1.0284 ± 0.00016	0.857 ± 0.11	0.886 ± 0.026	0.883 ± 0.019

Target	NP40-soluble protein abundance (concentration: 1mM)	NP40-soluble protein abundance (concentration: 2mM)	NP40-soluble protein abundance (concentration: 4mM)	NP40-soluble protein abundance (concentration: 6mM)	NP40-soluble protein abundance (concentration: 8mM)	NP40-soluble protein abundance (concentration: 10mM)
UniProt Q96NT0|B8ZZ99	0.832 ± 0.11	0.87 ± 0.12	0.886 ± 0.061	0.84 ± 0.16	0.863 ± 0.11	0.849 ± 0.16
UniProt Q9H6W3	1.2 ± 0.019	1.25 ± 0.029	1.31 ± 0.063	1.46 ± 0.1	1.54 ± 0.11	1.73 ± 0.093
UniProt Q9NNW7|Q9NNW7-2	1.01 ± 0.04	0.942 ± 0.011	0.983 ± 0.067	0.951 ± 0.02	0.949 ± 0.057	0.958 ± 0.1
UniProt Q9BTX1|Q9BTX1-2|Q9BTX1-5|Q9BTX1-6	1.01 ± 0.076	1.01 ± 0.071	1.03 ± 0.1	0.996 ± 0.13	1.06 ± 0.044	1.08 ± 0.084
UniProt Q9UBS0	1.1 ± 0.063	1.11 ± 0.082	1.12 ± 0.088	1.05 ± 0.053	1.15 ± 0.14	1.09 ± 0.11
UniProt Q9BTE6|Q9BTE6-3	0.947 ± 0.046	0.965 ± 0.018	0.932 ± 0.015	0.964 ± 0.067	0.928 ± 0.036	0.958 ± 0.025
UniProt Q96N16|Q96N16-2	1.17 ± 0.24	1.27 ± 0.16	1.28 ± 0.24	1.37 ± 0.19	1.27 ± 0.23	1.36 ± 0.17
UniProt Q9NUL5	0.948 ± 0.041	0.972 ± 0.048	0.921 ± 0.029	0.921 ± 0.057	0.908 ± 0.025	0.924 ± 0.035
UniProt Q9NYK6|Q9NYK6-3	1.09 ± 0.13	1.02 ± 0.026	1.04 ± 0.011	1.05 ± 0.089	0.99 ± 0.066	1.05 ± 0.026
ARGLU1 (UniProt Q9NWB6)	1.72 ± 0.14	1.86 ± 0.18	2.03 ± 0.26	2.27 ± 0.22	2.33 ± 0.28	2.44 ± 0.27
UniProt Q99653	0.961 ± 0.041	0.989 ± 0.011	0.983 ± 0.029	0.965 ± 0.054	0.961 ± 0.059	0.931 ± 0.037
UniProt Q9BTT6	0.931 ± 0.073	0.916 ± 0.081	0.945 ± 0.049	0.967 ± 0.092	0.961 ± 0.092	0.922 ± 0.045
UniProt Q9UEY8|Q9UEY8-2	1.01 ± 0.019	1.02 ± 0.018	1.01 ± 0.014	1.02 ± 0.035	0.99 ± 0.023	1.004 ± 0.0086
UniProt Q9NUL3-3|Q9NUL3-8|A0A0A0MTD1|E7EPX0|E7EVJ4|F8VPI7|A0A0A0MTC5|E9PH62|Q9NUL3|Q9NUL3-2	0.971 ± 0.048	1.11 ± 0.13	1.02 ± 0.057	1.11 ± 0.15	1.16 ± 0.099	1.3 ± 0.11
UniProt Q9HDC9	1.03 ± 0.13	1 ± 0.11	0.936 ± 0.039	0.903 ± 0.13	0.953 ± 0.06	0.953 ± 0.079
UniProt Q96T23|Q96T23-2	1.48 ± 0.043	1.62 ± 0.071	1.81 ± 0.041	2 ± 0.1	1.96 ± 0.039	2.13 ± 0.11
UniProt Q96AQ6|Q96AQ6-2	0.939 ± 0.053	0.927 ± 0.024	0.924 ± 0.028	0.953 ± 0.017	0.895 ± 0.01	0.9264 ± 0.0053
UniProt Q9GZP9|I3L1T3	0.935 ± 0.091	0.903 ± 0.083	0.946 ± 0.13	0.887 ± 0.12	0.944 ± 0.068	0.916 ± 0.11
COG8 (UniProt Q96MW5)	0.938 ± 0.057	0.917 ± 0.029	0.937 ± 0.048	0.898 ± 0.068	0.902 ± 0.06	0.975 ± 0.054
UniProt Q92833|Q92833-2	1.33 ± 0.27	1.32 ± 0.34	1.48 ± 0.51	1.49 ± 0.48	1.59 ± 0.63	1.76 ± 0.69
